Source: PubChem BioAssay (National Center for Advancing Translational Sciences (NCATS))
This is a sample that favours compounds with a hit; in the whole collection about 18% have one here.
Six1-Eya2 inh: inhibitors of human Six1/Eya2 interaction | Q15475+O00167 | AlphaScreen GST-Six1/His-Eya2 binding, biochemical; hits give low values | activity change, % (no concentration beside the values) | 0.56% of 360,000 active; in the data active means activity change below about -65%; inconclusive means mostly about -30% to -63%
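Homogeneous AlphaScreen proximity assay pairing GST-Six1 with His-tagged Eya2 (added as 5X mix: 250 nM and 500 nM) in 50 mM Tris pH 8.0, 300 mM NaCl, 1 mM TCEP. Glutathione donor and nickel acceptor beads; 1 h, 37 °C, dark.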
TDP1 block: inhibitors of human tyrosyl-DNA phosphodiesterase TDP1; recombinant TDP1, AlphaScreen DNA substrate cleavage; 0.28% of 350,000 active; Potency, µM (titrated, usually from 130 µM), without a hit: top-dose activity change, negative = inhibition, actives largely listed as inhibitors; further: potency means the concentration at half of the fitted maximal effect; nearly all actives have a fitted effect of over 40% in size
Target sequence (Q9NUW8 whole entry, looked up): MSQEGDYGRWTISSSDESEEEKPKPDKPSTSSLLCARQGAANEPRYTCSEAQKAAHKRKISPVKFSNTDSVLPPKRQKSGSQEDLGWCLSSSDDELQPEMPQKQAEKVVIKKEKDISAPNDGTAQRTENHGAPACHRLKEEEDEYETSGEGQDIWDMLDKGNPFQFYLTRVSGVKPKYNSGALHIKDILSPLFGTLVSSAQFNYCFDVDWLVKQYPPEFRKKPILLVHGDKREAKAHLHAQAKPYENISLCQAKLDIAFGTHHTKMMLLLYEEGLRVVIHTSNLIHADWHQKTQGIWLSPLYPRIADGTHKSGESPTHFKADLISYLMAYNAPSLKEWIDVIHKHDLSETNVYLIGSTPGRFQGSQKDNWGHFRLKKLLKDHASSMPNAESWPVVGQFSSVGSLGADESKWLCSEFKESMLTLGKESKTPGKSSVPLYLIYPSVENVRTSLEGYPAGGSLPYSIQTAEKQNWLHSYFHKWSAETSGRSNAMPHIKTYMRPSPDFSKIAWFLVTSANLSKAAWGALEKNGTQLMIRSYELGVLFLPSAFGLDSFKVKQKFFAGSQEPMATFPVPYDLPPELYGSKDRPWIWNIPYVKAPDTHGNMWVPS
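Recombinant E. coli-expressed Tdp1 (1 nM) preincubated with compound 15 min at RT, then 5'-biotin/3'-phosphotyrosine-FITC DNA substrate (15 nM) added for 5 min. AlphaScreen beads (10 ug/ml) added, 10 min RT; tyrosine-FITC cleavage read as signal loss.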
DT40 TDP1 CPT: growth inhibition of DT40 Tdp1-/-;hTDP1 cells with camptothecin (screen for TDP1 inhibitors) | chicken DT40 Tdp1-/-;hTDP1 cells + 20 nM CPT, ATP luminescence, 48 h | AID 686979 | Potency, µM (highest dose often 46.2 µM), for inactives: at the highest dose activity change, negative = growth inhibition, most hits filed as inhibitors | 12% of 420,000 active; further: potency means the concentration at half of the fitted maximal effect; nearly all actives have a fitted effect of over 55% in size
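Chicken DT40 Tdp1-/- cells stably complemented with human TDP1 were seeded at 400 cells/well in medium containing 20 nM camptothecin, exposed to pin-transferred compounds, and grown at 37 °C for at least 48 hr. Viability was read as ATP luminescence.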
CtBP-E1A blk: blocks the CtBP interaction with E1A; AlphaScreen GST-E1A/His-CtBP binding, 1536-well; hits give low values; activity change, % (concentration not given with the values); 0.49% of 340,000 active; in the data active means activity change below about -65%; inconclusive means mostly about -30% to -63%
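GST-E1A and His-tagged CtBP (125 nM each as 5X stock) were preincubated with pin-transferred compound for 2 h at 37 °C in the dark, then glutathione donor and nickel acceptor beads were added for 1 h before AlphaScreen reading.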
IL1B secr inh: blocks inflammasome-driven IL-1 beta release; THP-1 LPS/ATP IL-1B secretion, AlphaLISA, 16 h; hits give low values; activity change, % at 57.5 µM; 4.7% of 360,000 active; AID 743279; in the data active means activity change below about -50%; inconclusive means mostly about -30% to -49%
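THP-1 cells pretreated 1 hr with compounds (up to 57.5 uM final), then stimulated with LPS (250 ng/mL final) plus ATP (1.25 mM final); secreted IL-1B measured by AlphaLISA after 16 hr, decreased signal indicating inhibition.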
TDP1 cell noCPT: qHTS for Inhibitors of human tyrosyl-DNA phosphodiesterase 1 (TDP1): qHTS in cells in absence of CPT. 15% of 420,000 active. Potency, µM (titrated, usually from 46.2 µM), inactives show at the top dose activity change, negative = growth inhibition, actives largely listed as inhibitors. DT40 Tdp1-/- hTDP1 cells, no CPT, ATP luminescence, 48 h. AID 686978, 2013; further: potency means the concentration at half of the fitted maximal effect; nearly all actives have a fitted effect of over 55% in size
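DT40 Tdp1-/-;hTDP1 cells, no CPT (DMSO vehicle only), 400 cells/well; compounds pin-transferred; ≥48 hr, 37 °C; CellTiter-Glo 30 min RT dark, luminescence read.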
An asterisk follows results filed as active; [ ] = remark or other dose. Unless noted, the call rests on the fitted dose curve; in most records, active means well fitted curve in the direction sought with a large enough effect; inconclusive means small, poorly fitted or top-dose-only effect, or another doubt; inactive means no such curve, though single readings can be large; an effect the other way counts as inactive or inconclusive. On the % scale 0 is the no-effect control and ±100 the full control effect.

How did CC1CCC(NC(=O)c2cnccn2)CC1 (stereo not given) do in these assays?
Six1-Eya2 inh: 4; TDP1 block: 5%; DT40 TDP1 CPT: -14%; CtBP-E1A blk: 4; IL1B secr inh: -6; TDP1 cell noCPT: -17%

Results for CCCCCOC(=O)CSc1nc2sc3c(c2c(=O)n1Cc1ccccc1)CC(C)(CC)OC3 (stereo not given) ?
TDP1 block: -1%[12.3 µM]; DT40 TDP1 CPT: inconclusive; TDP1 cell noCPT: inconclusive

How did COc1cc2c3nnc(-c4ccc(F)cc4)c-3cn(Cc3ccccc3F)c2cc1OC do in these assays?
Six1-Eya2 inh: 0; TDP1 block: 8%; DT40 TDP1 CPT: 3.7µM*; CtBP-E1A blk: 1; IL1B secr inh: -60*; TDP1 cell noCPT: 2.6µM*

What do the screens show for `CC(C)c1nc(SCC(=O)Nc2ccc(N3CCOCC3)cc2)c2ccccc2n1`?
Six1-Eya2 inh: -7; TDP1 block: 3%; DT40 TDP1 CPT: 15µM*; CtBP-E1A blk: 4; IL1B secr inh: 0; TDP1 cell noCPT: inconclusive

What do the screens show for `COc1cc(CNC2CCCCC2OC)cc(OC)c1` (stereo not given)?
Six1-Eya2 inh: -1; TDP1 block: 1%; DT40 TDP1 CPT: -10%; IL1B secr inh: 32; TDP1 cell noCPT: inconclusive

How did CCc1ccc(NC(=O)Cn2c(=O)n(CCCC(=O)NCCc3ccc(OC)c(OC)c3)c(=O)c3ccccc32)cc1 do in these assays?
TDP1 block: -3%; DT40 TDP1 CPT: inconclusive; TDP1 cell noCPT: inconclusive

What do the screens show for `Clc1ccc(-c2cccc3nccn23)c(Cl)c1`?
Six1-Eya2 inh: 3; DT40 TDP1 CPT: -18%; CtBP-E1A blk: 2; IL1B secr inh: -2; TDP1 cell noCPT: -27%

Results for CN1CCN(S(=O)(=O)c2ccc(N3CCN(C(c4ccccc4)c4ccccc4)CC3)nc2)CC1 ?
Six1-Eya2 inh: 10; TDP1 block: -2%; DT40 TDP1 CPT: inconclusive; IL1B secr inh: 19; TDP1 cell noCPT: 16µM*

What do the screens show for `CN(C(=O)COC(=O)Cc1ccc(Cl)cc1)C1CCCCC1`?
Six1-Eya2 inh: 11; TDP1 block: 1%; DT40 TDP1 CPT: 10%; CtBP-E1A blk: -1; IL1B secr inh: -6; TDP1 cell noCPT: -3%

Results for Nc1c(C(=O)NCCN2CCOCC2)c2nc3ccccc3nc2n1-c1cccc(F)c1 ?
Six1-Eya2 inh: 25; TDP1 block: 1%; DT40 TDP1 CPT: inconclusive; CtBP-E1A blk: 8; IL1B secr inh: -63*; TDP1 cell noCPT: inconclusive

What do the screens show for `CN1C(C(=O)NCCc2cccs2)CC2Cn3c(nc4ccccc43)C21` (stereo not given)?
Six1-Eya2 inh: 7; TDP1 block: 2%; DT40 TDP1 CPT: 4%; CtBP-E1A blk: 1; IL1B secr inh: 6; TDP1 cell noCPT: 21%

Results for Cn1cc(C(=O)Nc2cccc(F)c2)cn1 ?
Six1-Eya2 inh: 4; TDP1 block: 3%; DT40 TDP1 CPT: -4%; CtBP-E1A blk: 3; IL1B secr inh: 2; TDP1 cell noCPT: -1%

Results for CC1Cc2ccccc2N1C(=O)CSc1nc2ccccc2s1 (stereo not given) ?
Six1-Eya2 inh: 0; TDP1 block: -3%; DT40 TDP1 CPT: inconclusive; IL1B secr inh: -16; TDP1 cell noCPT: inconclusive

How did CC(C)(Oc1ccc(Cl)cc1)C(=O)Nc1cccc(-c2cn3cccnc3n2)c1 do in these assays?
TDP1 block: 0%; DT40 TDP1 CPT: inconclusive; TDP1 cell noCPT: inconclusive

How did O=C(NCCC1=CCCCC1)c1cccc(S(=O)(=O)N2CCCCC2)c1 do in these assays?
Six1-Eya2 inh: -7; TDP1 block: -6%; DT40 TDP1 CPT: inconclusive; CtBP-E1A blk: 6; IL1B secr inh: 0; TDP1 cell noCPT: 23µM*

Results for NNc1nc2c(F)cc(F)cc2s1 ?
Six1-Eya2 inh: -17; TDP1 block: 8%; DT40 TDP1 CPT: inconclusive; CtBP-E1A blk: 4; IL1B secr inh: -25; TDP1 cell noCPT: 23µM*
